In the library only some 3.5% were active in any assay of this set; here they are far more common.
FBW7 activator: FBW7 E3 ligase activators, primary screen, biochemical, AlphaScreen, human; F-box/WD repeat-containing protein 7 (Homo sapiens), Q969H0; AlphaScreen FBW7–phospho-cyclin E peptide binding, activator screen; normalized activity (activation), % at 26.1 µM; 0.13% of 650,000 active; AID 1259310, 2017; in the data active means normalized activity above about 1.9%;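 further: purified mutant Fbw7 with reduced substrate affinity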
GPR151 activ: activators of human GPR151, primary screen, cell-based, PathHunter beta-arrestin, luminescence | PathHunter beta-arrestin GPR151 cells | activation, % at 11.2 µM | AID 1508602, 2020 | 1% of 650,000 active; in the data active means activation above about 4.9%;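 further: 0% = median of compound wells and 100% = cells with positive control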
Target sequence (Q8TDV0 whole entry, looked up): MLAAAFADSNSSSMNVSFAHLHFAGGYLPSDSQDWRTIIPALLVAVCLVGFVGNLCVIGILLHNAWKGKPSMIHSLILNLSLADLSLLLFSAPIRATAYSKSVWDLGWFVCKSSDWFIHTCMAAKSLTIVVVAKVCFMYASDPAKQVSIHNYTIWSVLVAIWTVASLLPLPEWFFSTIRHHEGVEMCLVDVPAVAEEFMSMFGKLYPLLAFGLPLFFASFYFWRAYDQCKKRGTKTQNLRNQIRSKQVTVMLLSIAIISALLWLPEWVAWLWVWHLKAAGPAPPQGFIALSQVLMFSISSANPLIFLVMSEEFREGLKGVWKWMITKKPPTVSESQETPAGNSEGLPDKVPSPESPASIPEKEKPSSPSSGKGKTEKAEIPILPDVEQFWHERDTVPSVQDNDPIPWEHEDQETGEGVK
TEAD-YAP inh: TEAD-YAP interaction inhibition, primary screen, TEAD-YAP interaction inhibitor project, luminescence, HEK-TIYL cells; inhibition, % at 9.12 µM; 1.4% of 640,000 active; AID 1259422, 2018; TEAD-Gal4/YAP UAS-luciferase luminescence; in the data active means inhibition above about 32%;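 further: 0% = median of test compound wells and 100% = reference inhibitor wells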
MITF primary: MITF inhibitors, primary screen, biochemical, AlphaScreen, human | Microphthalmia-associated transcription factor (Homo sapiens), O75030 | AlphaScreen MITF homodimerization, bead proximity signal | inhibition, % at 2.6 µM | 0.91% of 650,000 active | AID 1259374, 2018; in the data active means inhibition above about 50%;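 further: 0% = vehicle wells with protein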
* hit, by the source's call.

SMILES | FBW7 activator | GPR151 activ | TEAD-YAP inh | MITF primary
CN1CC[C@@H](Oc2cc(C(=O)Nc3ccc4[nH]ncc4c3)ccn2)C1 | 0 | 0 | 52* | 0
CC(C)(C)C1CCc2oc3c(cc(NS(=O)(=O)c4ccc(Cl)c([N+](=O)[O-])c4)c4ccccc43)c2C1 (stereo unspecified) | 1 | 0 | -2 | 11
Nc1nc(NCc2ccccc2)cc(N2CCCC2CO)n1 (stereo unspecified) | 1 | 1 | 45* | -8
O=c1nc2s/c(=C\c3ccco3)c(=O)n2nc1Cc1ccc(F)cc1 | -2 | 0 | 2 | 70*
Cc1sc(NC(=S)NC(=O)CCc2ccccc2)c(C(N)=O)c1C | 0 | 0 | 50* | -4
Cc1cc(NCCN2CCOCC2)nc(Nc2ccc(N3CCOCC3)cc2)n1 | 0 | 0 | 9 | 2
O=C(NCCOc1cc(N2CCCCC2)ncn1)Nc1ccccc1Cl | 0 | 0 | 8 | -5
CCC(C)(C)C(=O)Nc1ccc(S(=O)(=O)N2CCC(C)CC2)cc1 | 2.2* | -1 | 11 | 15
COc1ccc(NC(=O)Cc2c(C(=O)O)n(C)c3ccccc23)c(OC)c1 | 0 | 0 | 7 | 25
CCCS(=O)(=O)N1CCN(Cc2cccc(F)c2)CC1 | 0 | 2 | -9 | 45
COc1ccc(OC)c(NC(=O)C2CCCC2)c1 | 25* | 0 | -3 | 8
Cc1cccc(OC(=O)c2nc(S(C)(=O)=O)ncc2Cl)c1C | 0 | 0 | 56* | 15
O=S(=O)(c1ccc(S(=O)(=O)N2CCC3(CC2)OCCO3)cc1)N1CCCC1 | 0 | -1 | -3 | 7
Nc1nc(N2CCC(N3CCOCC3)CC2)nc2c1ncn2-c1ccsc1 | 0 | 0 | 7 | 8
COc1ccc(Cl)cc1-n1c(SCc2cc(=O)n3ccccc3n2)nc2[nH]ncc2c1=O | 0 | -1 | 60* | 5
CCC(=O)NC(c1ccco1)c1cc(Cl)c2cccnc2c1O (stereo unspecified) | 0 | 0 | 37* | 38
Cc1nc2c(c(=O)[nH]1)CN(C(=O)C1(c3ccc(Cl)cc3)CCC1)CC2 | 0 | 2 | -4 | 5
Oc1c(I)cc(Cl)c2cccnc12 | 0 | 0 | -7 | 4
CC(C)CNc1cc(N2CCOCC2)c2noc3c2c1C(=O)c1ccccc1-3 | 0 | -1 | 3 | 52*
Brc1cccc(-c2nc3ccccc3[nH]2)c1 | 1.9* | -4 | -51 | 9
c1ccc(CCn2nnnc2CN2CCN(c3ccccc3)CC2)cc1 | 0 | 0 | 2 | 5
Cc1ncn(-c2ccc(Nc3ncc4cccc(-c5ccn(C)n5)c4n3)cc2)n1 | 1 | -1 | 62* | 38
O=C(Nc1ccc2c(c1)CN(C(=O)C1CCOCC1)CC2)c1ccccc1Cl | 0 | 1 | 34* | -2
O=C(N/N=C/c1ccc(O)cc1O)c1ccc[n+]([O-])c1 | -1 | -1 | -8 | 73*
O=C(Nc1ccccc1)c1ccc2nc(-c3cccs3)sc2c1 | 0 | -4 | -59 | 2
SMILES | FBW7 activator | GPR151 activ | TEAD-YAP inh | MITF primary
CC(C)c1ccc(NC(=O)CCS(=O)(=O)c2ccc3c(c2)OCC(=O)N3)cc1 | 0 | 3 | 5 | 1
c1cc(-c2ccnc(Nc3ccc(-n4cnnc4)cc3)n2)cc(N2CCOCC2)c1 | 0 | 1 | 45* | 6
COc1ccc(C2CC(c3ccc(Br)cc3)=NN2S(=O)(=O)c2ccc(C)cc2)cc1 (stereo unspecified) | 0 | 1 | -2 | -7
COc1cc(/C=C(\C#N)c2nn(-c3ccccc3)c(N)c2C#N)cc(Br)c1OCC#N | 0 | 0 | 7 | -2
Nc1ccc2nc(-c3cccc(O)c3)[nH]c2c1 | 0 | -3 | 42* | -3
COc1ccc(N2C(=O)C3C(c4cccc(Br)c4)OC4(C(=O)c5ccccc5C4=O)C3C2=O)cc1 (stereo unspecified) | 0 | 0 | 5 | 81*
Oc1cc2c(cc1O)C1c3ccc(O)c(O)c3OCC1(O)C2 (stereo unspecified) | 0 | -2 | 21 | 116*
COc1ccc(S(=O)(=O)Oc2ccc(C=C3C(=O)NC(=S)NC3=O)cc2OC)cc1 | 0 | 0 | 54* | -6
CCc1nnc(NS(=O)(=O)c2ccc(NC(=S)NC(=O)c3ccccc3)cc2)s1 | 2.9* | 0 | -10 | -2
CN(Cc1ccccc1)S(=O)(=O)c1cc(Br)cnc1N | 0 | 0 | -2 | 4
O=C(NC1CC1)c1ccc2nc(-c3ccco3)c(-c3ccco3)nc2c1 | -1 | 0 | 9 | 71*
Oc1cccc(-c2cnn3c(NCc4cccs4)ccnc23)c1 | 0 | -2 | 99* | 3
COc1ccc(CC(=O)Nc2cc(Nc3ccccc3-c3ncn[nH]3)ccn2)cc1 | 1 | -1 | 13 | 7
CCOC(=O)C1=C(C)N=c2s/c(=C/c3cc(Br)c(O)c(Br)c3)c(=O)n2C1c1ccc(Cl)cc1 (stereo unspecified) | 0 | 1 | 2 | -10
Cc1cccc(C(=O)Nc2ccc(C(=O)Nc3ccccc3[N+](=O)[O-])cc2)c1 | 0 | 0 | 13 | 1
CCn1c(-c2ccc(Cl)cc2)csc1=Nc1cc(OC)c(Cl)cc1OC | 0 | 2 | 35* | 6
O=C(CSc1nnc(-c2ccccn2)o1)N1CCOCC1 | 0 | -1 | -5 | 4
CCNC(=O)/C(C#N)=C/c1c(Oc2ccccc2C)nc2ccccn2c1=O | 0 | -6 | 34* | 5
O=C(NCCc1ccc(O)cc1)c1cnc(-c2ccccc2)s1 | 0 | 1 | -18 | 15
Cn1cccc(C(=O)Nc2ccc(CN3CCN(c4ccccn4)CC3)cc2)c1=O | 0 | -9 | 46* | 7
O=C(Nc1cccnc1)Nc1cccc(F)c1 | 0 | -1 | -7 | 8
CC1CCCN(C(=O)C2CCN(Cc3cccc(O)c3)CC2)C1 (stereo unspecified) | 0 | 0 | 2 | 18
COc1ccc(S(=O)(=O)N(CC(=O)O)Cc2ccccc2)cc1C | 0 | -1 | 12 | -14
COc1ccc(CN2CCN(CCOCCO)CC2)cc1 | 0 | 2 | 6 | 14
COc1ccc(NC(=O)CNS(=O)(=O)c2cccc3nonc23)cc1Cl | 0 | 0 | 6 | 6
Cc1ccc(N2C(=O)c3ccc(NC(=O)c4ccc(Br)cc4)cc3C2=O)cc1 | 0 | 0 | 2 | 4
O=[N+]([O-])c1ccc(-c2nnn(CCCOc3ccccc3)n2)cc1 | 0 | 1 | -2 | 2
COc1ccc(Cc2nnc(C3CCN(C(=O)Cn4cnc5ccccc54)CC3)s2)cc1 | 0 | 2 | 54* | -3
COc1cccc(-c2cnc(NCc3cc(OC)c(OC)c(OC)c3)n2C)c1 | 0 | 1 | 8 | 20
